The values below come from PubChem BioAssay (Tox21).

Records with an inconclusive call do not appear. Entries that show only a call come without a potency. Active and inactive are the calls of the source. Calls come from the whole dose curve.

The test in a line: qHTS assay for small molecules that induce genotoxicity in human embryonic kidney cells expressing luciferase-tagged ATAD5 - cell viability (AID 651634). Note: nearly all actives have a fitted effect of over 25% in size. To be noted: HEK293T ATAD5-luc cells viability, CellTiter-Fluor, 15.5 h; series mostly up to 83.3 µM. Put shortly: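 Cells (HEK293T, luciferase-tagged ATAD5) are seeded at 2,000 per well, dosed with compound or DMSO vehicle, and incubated 15.5 hr at 37C and 5% CO2. CellTiter-Fluor is added for 30 min before fluorescence is measured.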
In the case of `CC1=NNC(=O)N(/N=C/c2cccnc2)C1`, the Potency entry was “inactive”.

Take `CC(C)COP(=O)(OCC(C)C)OCC(C)C`: the Potency entry is “inactive”.

Turning to `Clc1cccc(N2CCNCC2)c1`, the Potency result was “inactive”.

As for `ClCC(Cl)(Cl)Cl`, the Potency entry is “inactive”.

As to `CCCCN(CCCCO)N=O`, the Potency result is “inactive”.

In the case of `CC(C)CP(=S)(S)CC(C)C`, the Potency entry is “inactive”.

As for `CCS(=O)(=O)C(C)(C)S(=O)(=O)CC`, the Potency result was “inactive”.

Regarding `O=C(Oc1ccc(Br)cc1)N1CCN2CCC1CC2`, the Potency entry was “inactive”.

Take `CC(C1CC1)C(O)(Cn1cncn1)c1ccc(Cl)cc1` (stereo not given): the Potency entry is “inactive”.

For `CC(CC(C#N)(c1ccccc1)c1ccccc1)N(C)C` (stereo not given), the Potency result is “inactive”.

For the compound `NC(=O)O`, the Potency entry is “inactive”.

As to `O=C(NCO)NCO`, the Potency result was “inactive”.

Take `O=C(CCN1CC1)OCC(CO)(COC(=O)CCN1CC1)COC(=O)CCN1CC1`: the Potency entry is “inactive”.

For `CNC(=O)Oc1ccccc1C1OCCO1`, the Potency result was “inactive”.

In the case of `O=[N+]([O-])c1ccc2c3c(cccc13)CC2`, the Potency entry was “inactive”.

Turning to `C=CC1CC=CCC1` (stereo not given), the Potency entry was “inactive”.

`O=NN1CCN(N=O)CC1`: the Potency result is “inactive”.

Take `CCCCc1c(C)nc(NCC)[nH]c1=O`: the Potency entry was “inactive”.

As for `COc1ccc2c(c1OC)CN1CCc3cc4c(cc3C1C2)OCO4` (stereo not given), the Potency result is “inactive”.

As for `Cc1cccc(C#N)c1`, the Potency result is “inactive”.

On to `ClC(Br)Br`, for which the Potency result was “inactive”.

In the case of `C#C[C@]1(O)C=C[C@H]2[C@@H]3CCC4=CC(=O)CC[C@@H]4[C@H]3CC[C@@]21CC`, the Potency entry is “inactive”.

As for `CC(N)=S`, the Potency entry is “inactive”.

Consider `O=C(N[C@H]1CN2CCC1CC2)c1cc2ccoc2cn1`, for which the Potency entry was “inactive”.

As for `CCOC(=O)N(C)C(=O)CSP(=S)(OCC)OCC`, the Potency result is “inactive”.

Regarding `O=C1c2ccccc2C(=O)c2ccccc21`, the Potency result was “inactive”.

For the compound `C=C(C)CN(CC)c1c([N+](=O)[O-])cc(C(F)(F)F)cc1[N+](=O)[O-]`, the Potency entry was “inactive”.

`CNC(=O)O/N=C(\C)SC`: the Potency result is “inactive”.

In the case of `CCS(=O)(=O)CCSP(=O)(OC)OC`, the Potency entry was “inactive”.

Turning to `CNC(=O)Oc1ccc(N(C)C)c(C)c1`, the Potency entry was “inactive”.

Turning to `COc1cc(OC)nc(Sc2cccc(Cl)c2C(=O)O)n1`, the Potency entry was “inactive”.

`O=S(=O)(O)C(F)(F)C(F)(F)C(F)(F)C(F)(F)C(F)(F)C(F)(F)F`: the Potency entry was “inactive”.

For `Nc1cnn(-c2ccccc2)c(=O)c1Cl`, the Potency entry is “inactive”.

With `CN1C[C@@H](NS(=O)(=O)N(C)C)C[C@@H]2c3cccc4c3c(cn4C)C[C@H]21`, the Potency entry is “inactive”.

As for `CCOC(=O)NC(=S)Nc1ccccc1NC(=S)NC(=O)OCC`, the Potency entry is “inactive”.
